Test results taken from PubChem BioAssay (Tox21).
Values joined by “and” are separate entries in the source; they are usually repeats but may differ in a detail not shown here. Identical values can stand only once. Inconclusive results are not listed. Active and inactive are the calls of the source. Unless noted, calls come from the whole dose curve; as a rule, active = well fitted curve in the direction sought with a large enough effect in the repeat runs; inconclusive = weak or mixed curves; inactive = no such curve, though single readings can be large; an effect the other way counts as inactive or inconclusive.

How the values were obtained:
[1] = qHTS assay to identify small molecule agonists of the estrogen related receptor signaling pathway with the pleiotropic PPARgamma coactivator (PGC) (AID 1224823); note: potency is the fitted concentration of half-maximal effect
Method in brief: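 Luminescence from One-Glo reagent (30 min, room temperature) was read after 18 h compound treatment at 37 C of PGC/ERR cells plated 6 h beforehand; compounds delivered in DMSO by pin tool.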

[2] = qHTS assay to identify small molecule antagonists of the estrogen related receptor (ERR) signaling pathway from Tox21 library - cell viability counter screen (AID 1224834); note: nearly all actives have a fitted effect of over 30% in size; note: potency is the fitted concentration of half-maximal effect
Method in brief: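 ERR cells, 2,000/well; 6 h settle at 37 C/5% CO2; pin-tool compound transfer in DMSO; 17.5 h at 37 C; CellTiter-Fluor, 30 min; fluorescence intensity.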

[3] = molecular target: Luciferin 4-monooxygenase (Photinus pyralis) (UniProt P08659); experiment: qHTS assay to identify small molecule inhibitors of firefly luciferase (AID 1224835); note: series mostly up to about 120 µM; nearly all actives have a fitted effect of over 25% in size
Method in brief: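 Biochemical qHTS: compounds run as interplate titrations against purified firefly enzyme, with D-luciferin and ATP each at its KM concentration. Light output recorded by CCD imaging.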

[4] = qHTS assay to identify small molecule agonists of the constitutive androstane receptor (CAR) signaling pathway - cell viability counter screen (AID 1224836); note: nearly all actives have a fitted effect of over 45% in size; note: potency is the fitted concentration of half-maximal effect
Method in brief: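 HepG2 cells stably carrying hCAR and a CYP2B6-2.2kb reporter; 15-concentration compounds plus PK11195 (final 0.75 uM), 23 hr at 37 C/5% CO2. Viability read by CellTiter-Fluor fluorescence.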

[5] = qHTS assay to identify small molecule antagonists of the constitutive androstane receptor (CAR) signaling pathway - cell viability counter screen (AID 1224837); note: nearly all actives have a fitted effect of over 45% in size; note: potency is the fitted concentration of half-maximal effect
Method in brief: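 Viability was measured with CellTiter-Fluor in a HepG2 line carrying stably transfected hCAR and a CYP2B6-2.2kb construct. Cells were exposed for 23 hr at 37 C to 15 compound concentrations with 50 nM CITCO as agonist.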

[6] = molecular target: Nuclear receptor subfamily 1 group I member 3 (Homo sapiens) (UniProt Q14994); experiment: qHTS assay to identify small molecule antagonists of the constitutive androstane receptor (CAR) signaling pathway (AID 1224838);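 note: HepG2 cells stably expressing hCAR with CYP2B6 luciferase reporter stimulated by CITCO; nearly all actives have a fitted effect of over 40% in size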
Method in brief: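 Antagonist mode used CITCO at a final 50 nM to activate CAR in human hepatoma HepG2 cells carrying stable hCAR and a 2.2 kb CYP2B6 promoter-luciferase construct. Compounds were tested at 15 concentrations over 24 h, with luminescence as the end point.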

[7] = molecular target: Nuclear receptor subfamily 1 group I member 3 (Homo sapiens) (UniProt Q14994); experiment: qHTS assay to identify small molecule agonists of the constitutive androstane receptor (CAR) signaling pathway (AID 1224839); note: nearly all actives have a fitted effect of over 15% in size; note: potency is the fitted concentration of half-maximal effect
Method in brief: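 HepG2 cells stably co-transfected with hCAR and a CYP2B6-2.2kb luciferase reporter; compounds at 15 concentrations with 0.75 uM PK11195 present. After 24 hr at 37 C, luciferase read by ONE-Glo luminescence.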

[8] = qHTS assay to identify small molecule antagonists of the estrogen related receptor signaling pathway with the pleiotropic PPARgamma coactivator (PGC) from Tox21 10K library - cell viability counter screen (AID 1224840; active = well fitted cell-killing curve with a large enough effect in the repeat runs, not every such curve was filed as active; note: nearly all actives have a fitted effect of over 40% in size; note: potency is the fitted concentration of half-maximal effect)
Method in brief: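 Multiplexed viability counter screen in the PGC/ERR cell line: cells treated with DMSO-dissolved compounds for 17.5 hours at 37 C, then viability measured as CellTiter-Fluor fluorescence.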

[9] = qHTS assay to identify small molecule antagonists of the estrogen related receptor signaling pathway with the pleiotropic PPARgamma coactivator (PGC) from Tox21 10K library (AID 1224841; call rule not given here; note: actives are mostly falling curves and most rising ones were filed inactive; nearly all actives have a fitted effect of over 50% in size; note: potency is the fitted concentration of half-maximal effect)
Method in brief: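 Steps: plate 2,000 PGC/ERR cells per well; incubate 6 h at 37 C with 5% CO2; transfer compounds from DMSO stocks by pin tool; incubate 18 h at 37 C; add One-Glo; measure luminescence 30 min later.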

[10] = qHTS assay to identify small molecule agonists of the estrogen related receptor signaling pathway with the pleiotropic PPARgamma coactivator (PGC) from Tox21 10K library (AID 1224842); note: nearly all actives have a fitted effect of over 15% in size; note: potency is the fitted concentration of half-maximal effect
Method in brief: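 PGC/ERR reporter cell line, 2,000 cells per well, incubated 6 h at 37 C before 23 nL compound in DMSO was added. After 18 h at 37 C, One-Glo luminescence read following 30 min at room temperature.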

Measured: Potency

Luciferin 4-monooxygenase (Photinus pyralis), sequence (P08659 whole entry, looked up): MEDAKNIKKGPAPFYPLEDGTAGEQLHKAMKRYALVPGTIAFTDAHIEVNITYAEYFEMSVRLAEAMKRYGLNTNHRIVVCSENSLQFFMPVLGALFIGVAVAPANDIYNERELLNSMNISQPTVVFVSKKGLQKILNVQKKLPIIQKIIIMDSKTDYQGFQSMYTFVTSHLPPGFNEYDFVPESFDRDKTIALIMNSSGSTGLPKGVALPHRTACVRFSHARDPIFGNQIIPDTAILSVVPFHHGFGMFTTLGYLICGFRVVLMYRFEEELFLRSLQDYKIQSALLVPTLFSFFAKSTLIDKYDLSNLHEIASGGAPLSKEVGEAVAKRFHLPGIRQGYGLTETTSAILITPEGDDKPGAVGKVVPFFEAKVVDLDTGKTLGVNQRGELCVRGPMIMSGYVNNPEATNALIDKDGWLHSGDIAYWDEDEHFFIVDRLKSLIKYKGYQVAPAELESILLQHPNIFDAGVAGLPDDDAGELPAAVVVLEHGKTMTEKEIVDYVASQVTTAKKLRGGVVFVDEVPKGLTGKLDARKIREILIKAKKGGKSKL
Nuclear receptor subfamily 1 group I member 3 (Homo sapiens), sequence (Q14994 whole entry, looked up): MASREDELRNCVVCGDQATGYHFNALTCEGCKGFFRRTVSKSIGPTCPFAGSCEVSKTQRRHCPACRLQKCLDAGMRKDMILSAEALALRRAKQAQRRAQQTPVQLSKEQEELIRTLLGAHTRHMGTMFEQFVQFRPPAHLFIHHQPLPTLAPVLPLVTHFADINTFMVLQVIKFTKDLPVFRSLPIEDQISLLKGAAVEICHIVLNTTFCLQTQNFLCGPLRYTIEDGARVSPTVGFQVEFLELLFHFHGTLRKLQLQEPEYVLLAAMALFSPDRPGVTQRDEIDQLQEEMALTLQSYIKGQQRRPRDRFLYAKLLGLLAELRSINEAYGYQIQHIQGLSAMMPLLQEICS

COc1ccc2[nH]cc(CCNC(C)=O)c2c1
inactive: all assays above

CC(O)CN(CCN(CC(C)O)CC(C)O)CC(C)O (stereo not given)
not listed: [1] | [9] | [10]
inactive: all other assays above

Oc1ccc(/C=C/c2cc(O)cc(O)c2)cc1
active: [1] 11.4 µM | [2] 21.9 µM and 21.7 µM and 26.6 µM | [7] 19.5 µM and 21.7 µM and 29.8 µM | [10] 5.5 µM and 4.86 µM and 10.6 µM
not listed: [3]
inactive: all other assays above

O=C(O)CCC(=O)O
not listed: [1]
inactive: all other assays above

CCCCC1C(=O)N(c2ccccc2)N(c2ccccc2)C1=O
inactive: all assays above

CC1(C)[C@@H]2CC[C@@]1(C)C(=O)C2
not listed: [1]
inactive: all other assays above

CCCCCCCCCCCCCCCC(=O)O
not listed: [1] | [9] | [10]
inactive: all other assays above

Cc1ccccc1C(OCCN(C)C)c1ccccc1 (stereo not given)
not listed: [9]
inactive: all other assays above

O=c1cc[nH]c(=S)[nH]1
not listed: [1]
inactive: all other assays above

CC(=O)NS(=O)(=O)c1ccc(N)cc1
not listed: [1] | [9] | [10]
inactive: all other assays above

NC(=O)c1cnccn1
inactive: all assays above

O=C(O)c1[nH]n(-c2ccc(S(=O)(=O)O)cc2)c(=O)c1N=Nc1ccc(S(=O)(=O)O)cc1
inactive: [3] | [6] | [7]
active: [2] 26.6 µM and 27.4 µM and 28.6 µM | [4] 30.7 µM and 45.4 µM | [5] 48.7 µM and 28.6 µM | [8] 27.4 µM and 45.4 µM

NC(N)=O
not listed: [1] | [9] | [10]
inactive: all other assays above

C1N2CN3CN1CN(C2)C3
not listed: [1] | [9] | [10]
inactive: all other assays above

CC(=O)Nc1nnc(S(N)(=O)=O)s1
not listed: [1] | [9] | [10]
inactive: all other assays above

NC(=O)NC1NC(=O)NC1=O (stereo not given)
not listed: [1] | [9] | [10]
inactive: all other assays above

Cc1noc(NS(=O)(=O)c2ccc(N)cc2)c1C
not listed: [1] | [9] | [10]
inactive: all other assays above

Cc1cc(=O)n(-c2ccccc2)n1C
not listed: [1]
inactive: all other assays above

O=C1CN(/N=C/c2ccc([N+](=O)[O-])o2)C(=O)N1
active: [2] 30.5 µM and 61.1 µM | [4] 27.2 µM and 21.7 µM and 13.3 µM | [5] 27.2 µM and 21.7 µM and 21.1 µM | [8] 54.3 µM | [9] 19.3 µM and 24.3 µM and 16.8 µM
inactive: [3] | [6] | [7] | [10]

CC(C)[C@@H]1CC[C@@H](C)C[C@H]1O
not listed: [1] | [9] | [10]
inactive: all other assays above

O=c1ccc2ccccc2o1
not listed: [1] | [9] | [10]
inactive: all other assays above

O=S(=O)(O)c1ccc2cc(O)ccc2c1
not listed: [1] | [9] | [10]
inactive: all other assays above

CCC1(c2ccccc2)C(=O)NCNC1=O
not listed: [1] | [9] | [10]
inactive: all other assays above

CC(O)C(=O)O (stereo not given)
not listed: [1] | [9] | [10]
inactive: all other assays above

C/C=C/c1ccc(OC)cc1
not listed: [1] | [9] | [10]
inactive: all other assays above

CCCCC(CC)COC(=O)/C=C/c1ccc(OC)cc1 (stereo not given)
not listed: [1]
inactive: all other assays above

CC(C)(Oc1ccc(C2CC2(Cl)Cl)cc1)C(=O)O (stereo not given)
not listed: [1] | [9] | [10]
inactive: all other assays above

Nc1ccc(C(=O)O)cc1
not listed: [1] | [9] | [10]
inactive: all other assays above

C[C@]12C=CC(=O)C=C1CC[C@@H]1[C@@H]2[C@@H](O)C[C@@]2(C)[C@H]1CC[C@]2(O)C(=O)CO
not listed: [1] | [9] | [10]
inactive: all other assays above

Cc1ccc(S(=O)(=O)NC(=O)NN2CCCCCC2)cc1
not listed: [7]
inactive: all other assays above

O=C(C1CCCCC1)N1CC(=O)N2CCc3ccccc3C2C1 (stereo not given)
not listed: [2] | [6]
inactive: all other assays above
